# Most compounds without a hit are left out; they make up all but 1.5% or so of the library.
# SARS 3CLpro inh – SARS-CoV 3CLpro protease inhibition | P0C6X7 | recombinant SARS-CoV 3CLpro, quenched FRET peptide cleavage | inhibition, % at 6 µM | hit rate 0.14% among 290,000 | AID 1706; in the data active = inhibition above about 12%
# MazF activator – MazEF (E. coli) toxin RNase activation; P0AE70; FAM/BHQ RNA-DNA oligo cleavage fluorescence, 5 h; activation, % at 20 µM; hit rate 0.32% among 350,000; AID 504720; in the data active = activation above about 50%
# Target sequence (P0AE70 whole entry, looked up): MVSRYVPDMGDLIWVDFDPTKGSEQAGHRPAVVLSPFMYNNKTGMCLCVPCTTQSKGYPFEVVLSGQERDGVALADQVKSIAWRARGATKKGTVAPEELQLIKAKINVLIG
# PrPC TRFRET – cell surface PrPC inhibition, primary TR-FRET screen; TR-FRET read-out; P04156; inhibition, % at 13.8 µM; AID 720596; hit rate 0.43% among 370,000; in the data active = inhibition above about 24%; also: 0% = median of the test wells and 100% = reference compound wells
# Mtb hypoxia rep – Mtb hypoxia fluorescent reporter inhibition; fluorescence inhibition, % (no concentration beside the values); hit rate 0.1% among 300,000; M. tuberculosis hypoxia-regulated fluorescent reporter, fluorescence; in the data active = fluorescence inhibition mostly above about 23%, no sharp cut-off; inactive = mostly below about 17%
# PrP UTR inh – suppresses PrP 5' UTR mRNA reporter expression. cell-based PrP 5' UTR mRNA reporter, plate reader. inhibition, % (no concentration beside the values). hit rate 0.35% among 340,000. AID 488862; in the data active = inhibition above about 52%; also: 0 = median of the neutral control wells
# VHR inh abs – blocks human VHR1 dual specificity phosphatase; hit rate 0.52% among 290,000; P51452; inhibition, % at 13.3 µM; recombinant VHR phosphatase, pNPP absorbance; AID 1654; in the data active = inhibition above about 50%
# Target sequence (P51452 whole entry, looked up): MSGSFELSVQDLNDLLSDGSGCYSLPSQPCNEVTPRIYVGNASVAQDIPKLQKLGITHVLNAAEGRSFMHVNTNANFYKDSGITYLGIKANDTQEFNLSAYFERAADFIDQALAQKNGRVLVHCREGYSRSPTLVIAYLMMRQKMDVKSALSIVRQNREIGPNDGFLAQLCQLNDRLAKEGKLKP
# PrP UTR cherry – prion 5' UTR mRNA inhibition, cherry-pick retest; inhibition, % at 2.5 µM; hit rate 48% among 1,100; cell-based prion protein 5' UTR reporter, plate reader; shares compounds with PrP UTR inh; in the data active = inhibition above about 54%; inconclusive = no clear call, values can overlap the other calls
# * = called active by the depositor; ? = inconclusive; nt = no result given.
SMILES,SARS 3CLpro inh,MazF activator,PrPC TRFRET,Mtb hypoxia rep,PrP UTR inh,VHR inh abs,PrP UTR cherry
CC1CCc2nc(NC(=O)c3ccco3)sc2C1 (stereo unspecified),1.4,-7.1,1.1,nt,57.5*,-0.2,53.6*
CCc1ccc(C(=O)NN=Cc2ccncc2)s1,nt,nt,nt,5.4,nt,nt,nt
COc1cc(OC)c2c(-c3cccc(-c4ccc(C(C)=O)cc4)c3)cc(=O)oc2c1,nt,-13.2,nt,-7.7,64.2*,nt,92.7*
Cc1nc2c(-c3ccc(Cl)cc3)cnn2c(N)c1-c1ccc(F)cc1,1.8,1.7,2.9,16.0,56.4*,7.2,5.1
CSc1ccc(C=NNC(=O)CN2CCN(Cc3ccc(Cl)cc3)CC2)cc1,nt,nt,nt,2.8,nt,nt,nt
Cc1cc(C)cc(N(C(=O)CNC(=O)c2cccs2)C(C(=O)NC2CCCC2)c2cccnc2)c1 (stereo unspecified),-1.2,-6.1,-9.1,3.8,-10.9,22.8,nt
CCN(CC)c1ccc(Nc2nc(N3CCOCC3)c3ccccc3n2)cc1,-1.0,5.0,20.5,-4.9,-13.9,18.7,nt
COc1cc2c3c(c1)C(C)=CC(C)(C)N3C(=O)C2=O,7.2,3.9,-18.6,-1.2,79.5*,7.3,-2.1
S=C(Nc1ccccc1)Nc1ccc(OCc2ccc(Cl)cc2Cl)cc1,4.2,-4.6,5.6,11.0,89.0*,-9.0,87.2*
CC(=O)c1sc(NN=C2CC3CCC2(C)C3(C)C)nc1C (stereo unspecified),nt,nt,nt,4.4,nt,nt,nt
CCOC(=O)Nc1nc(-c2ccccc2)c(C(=O)c2ccccc2)s1,3.9,1.3,7.8,1.2,32.0,23.2,nt
Cc1ccc(S(=O)(=O)N(C)c2c(C)ccc(S(=O)(=O)NC(C)(C)C)c2C)cc1,0.9,5.7,-0.9,6.3,82.0*,-1.3,-38.7
COc1ccc(O)c(CN2CCCC(N3CCN(c4ccc(F)cc4)CC3)C2)c1 (stereo unspecified),-1.5,3.3,-8.9,-7.3,-11.2,44.4,nt
CCOc1ccccc1C(=O)N1CCN(c2ccc(C(F)(F)F)cn2)CC1,-2.4,6.5,2.6,12.2,62.0*,-1.1,8.3
COc1ccccc1-c1nnc2sc(-c3cc4ccccc4o3)nn12,-4.6,3.5,-0.6,3.5,53.6*,23.7,64.0*
Cc1nnnn1C(=Cc1ccccc1)C(=O)OCC(=O)N1CC2(C)CC1CC(C)(C)C2 (stereo unspecified),nt,nt,nt,6.8,nt,nt,nt
Nc1c(-c2ccc(Cl)cc2)cnc2c(-c3ccc(F)cc3)cnn12,1.9,-28.1,2.5,-14.1,-73.2,3.0,nt
CCc1ccc(NC(=O)c2cnn3ccccc23)cc1,-2.0,1.4,10.0,13.1,51.3*,-10.2,?
CCOc1ccc(C(=O)O/N=C(\N)c2ccccn2)cc1,4.2,0.0,-3.1,10.3,84.0*,5.2,92.4*
Cc1cccc(NC(=S)N/N=C/C(C)c2ccccc2)c1C (stereo unspecified),1.1,-27.3,3.7,nt,58.6*,16.9,-21.7
O=C(c1cc2n(n1)C(C(F)(F)F)CC(c1ccco1)N2)N1CCc2ccccc2C1 (stereo unspecified),-2.9,4.0,-0.8,-2.5,64.4*,-12.0,-16.7
Cc1ccsc1/C=N/Nc1cccc(C(=O)O)c1,2.2,0.6,-2.8,nt,72.3*,11.6,67.7*
COc1ccc(C(C)=N/N=C2/NC(=O)CC(C(=O)O)S2)cc1 (stereo unspecified),nt,nt,nt,-1.0,nt,nt,nt
COc1cc(C=NNc2nc(Nc3ccccc3)nc(N3CCCCC3)n2)ccc1OCC(=O)O,nt,nt,nt,-9.0,nt,nt,nt
CC(C)c1nc(SCC(=O)c2ccc(F)cc2)c2ccccc2n1,1.8,-27.5,6.8,14.1,-6.7,5.1,nt
SMILES,SARS 3CLpro inh,MazF activator,PrPC TRFRET,Mtb hypoxia rep,PrP UTR inh,VHR inh abs,PrP UTR cherry
CN(C)c1ccc(C=NNC(=O)c2cccc(C(=O)NN=Cc3ccc(N(C)C)cc3)n2)cc1,nt,nt,nt,-9.2,nt,nt,nt
Nc1nc2nc(-c3ccc(Cl)cc3)cc(C(F)(F)F)n2n1,5.3,3.0,nt,-10.1,-3.4,2.3,nt
Cc1nn(-c2ccccc2Cl)c(Cl)c1/C=N/Nc1cccc(C(=O)O)c1,-1.7,1.2,-2.6,nt,77.3*,-1.0,63.8*
Cc1cccc(-n2ncc3c(N(C)C4CCCCC4)ncnc32)c1,nt,10.3,1.5,5.7,77.9*,14.2,69.4*
COC(=O)c1ccc(CN2C(=O)NC(CC(C)C)C2=O)cc1 (stereo unspecified),0.6,12.0,2.5,7.3,81.1*,10.6,-0.5
CCOC(=O)c1cnc(Nc2nc3ccccc3o2)nc1C,-0.9,4.0,-9.0,-2.0,64.9*,0.0,70.0*
Cc1ccc2nc(C)cc(C(=O)OCC(=O)Nc3c(C)n(C)n(-c4ccccc4)c3=O)c2c1,2.1,5.2,6.7,13.1,-3.6,8.3,nt
C=CCn1c(SCc2c(C)noc2C)nc2ccccc2c1=O,-6.0,0.5,5.5,8.5,66.7*,6.5,82.4*
Cc1ccc(CN2CCN(N=C/C=C/c3ccccc3[N+](=O)[O-])CC2)cc1,nt,nt,nt,5.3,nt,nt,nt
Cc1c(C(=O)NN=Cc2ccccn2)nnn1-c1nonc1N,nt,nt,nt,11.0,nt,nt,nt
CCOc1cc(C=NNC(=O)c2ccc(C)nc2)cc([N+](=O)[O-])c1O,nt,nt,nt,18.7,nt,nt,nt
COc1ccc(Cc2cnc(N)s2)cc1,1.8,5.7,7.4,8.4,76.9*,0.9,10.6
CC(=NNc1cccc2cccnc12)c1ccccc1O,nt,nt,nt,-8.3,nt,nt,nt
CCN(CC)c1ccc2cc(-c3nc4ccccc4[nH]3)c(=O)oc2c1,-39.5,nt,nt,-39.6,58.1*,6.2,65.5*
CC(C)CCN(C(=S)Nc1cccc(F)c1)C1CCN(C(C)C)CC1,-0.9,-2.4,-7.4,12.8,79.2*,25.1,-18.6
CCCC[C@@H](C)C[C@@H](C)C(=O)N(C)[C@@H](CC(C)C)C(=O)N[C@H](C(=O)N(C)[C@H](C(=O)N1C[C@@H](O)C[C@H]1C(=O)N1C(=O)C=C[C@@H]1C)C(C)C)C(C)OC(C)=O (stereo partly specified),nt,10.0,nt,-11.3,85.3*,nt,95.9*
CN1CCN(CC(=O)Nc2cccc(S(=O)(=O)N(C)c3ccccc3)c2)CC1,nt,-4.7,1.4,4.0,91.0*,nt,-0.4
CCOc1ccc(NC(=O)C/C(C)=N/NC(=O)COc2ccc(Br)cc2C)cc1,0.2,-0.1,1.5,nt,-29.2,13.0,nt
C[C@H]1CN([C@@H](C)CO)C(=O)c2cccc(NC(=O)c3ccncc3)c2O[C@H]1CN(C)C(=O)Nc1ccccc1,nt,5.9,-2.5,nt,-6.5,nt,nt
Cc1nc2c(-c3ccc(F)cc3)cnn2c(N)c1-c1ccccc1,-8.0,6.8,17.3,-1.3,68.0*,nt,44.1
COc1ccccc1-c1ccc(C=NO)o1,nt,nt,nt,17.8,nt,nt,nt
Cc1c(C(=O)OCC(C)C)[nH]c2c1C(=O)CC(c1ccco1)C2 (stereo unspecified),0.4,8.2,9.0,nt,70.4*,3.4,85.5*
Cc1cc(/C=N/Nc2ncnc(N)c2[N+](=O)[O-])c(C)n1-c1ccccc1,0.8,3.1,-16.5,nt,77.4*,7.4,78.2*
COc1ccc(/C=C2\SC(=O)N(CCCC(=O)Nc3cc(Cl)ccc3C(=O)O)C2=O)cc1,nt,-0.3,-6.0,10.5,91.7*,nt,83.1*
